Screening data: PubChem BioAssay, Broad Institute
esBAF inh = SWI/SNF esBAF complex inhibition; mouse ES cells, Bmi1-luciferase knock-in reporter, 24 h; 100% = twice the neutral-well signal; 2% of 350,000 active; AID 602393; reporter increase, % at 12.5 µM; in the data active = activation above about 40%;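 note: 0% = median of the plate's neutral control wells and 100% = double that signal; a rise in the Bmi1 reporter signal indicates esBAF inhibition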
Statin myotox sup = protects C2C12 myotubes from simvastatin toxicity; ATP luminescence, 48 h; scaled: DMSO 0, geranylgeraniol control 100; rescue of ATP level, % at 7.49 µM; 0.78% of 330,000 active; AID 602340;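 active = mean ATP rescue above about 67%, or every replicate alone reaching that limit, limit read from the data, passing the limit was not always enough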;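 note: myotubes were challenged with 10 µM simvastatin during compound exposure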
Wnt act = activators of Wnt/beta-catenin signaling | Wnt/beta-catenin reporter cell assay, activator, plate reader | activation, % at 9.35 µM | 1.2% of 300,000 active | AID 743398; in the data active = activation above about 30%, passing the limit was not always enough;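 note: 0% = neutral control wells and 100% = positive control wells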
MITF act = increases MITF-driven TRPM1 promoter luciferase signal. activation, % at 12.5 µM. 0.75% of 300,000 active. SK-MEL-5 TRPM1-promoter luciferase, 24 h; % of positive control, neutral wells = 0;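 active = mean activation of at least 80% with every replicate also reaching 80%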;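 note: 0% = neutral control wells and 100% = parthenolide positive control wells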
The depositor's hits bear a star; ? = inconclusive; . = no result given. In the library only some 3% were active in any assay of this set; here they are far more common.

SMILES	esBAF inh	Statin myotox sup	Wnt act	MITF act
Cc1ccc(C2=N/C(=C\N(C)C)C(=O)O2)cc1	29	-16	.	94*
C[C@@H]1CCCCO[C@@H](CN(C)C(=O)Nc2cccc3ccccc23)[C@@H](C)CN([C@@H](C)CO)C(=O)c2cc(NC(=O)NC3CCCCC3)ccc2O1	-3	.	.	.
Cc1ccc2nc(SCC(=O)c3ccccc3)nc(=O)n2c1	68*	-14	12	71
Cc1cccc(OCCNc2ncccc2[N+](=O)[O-])c1	74*	-8	3	.
Cc1ccn2cc(-c3ccc4c(c3)NC(=O)CO4)nc2c1	.	.	16	103*
COc1ccc(/C=C/C(=O)Nc2cc(C)nn2-c2nc3ccccc3[nH]2)cc1	.	.	8	92*
COc1ccc(Cc2nc(-c3ccncc3)no2)cc1	.	.	0	12
O=c1oc2ccccc2cc1NCc1ccccc1O	63*	18	20	96*
CC(C)CNC(=O)c1cc2nc3c(c(C(F)(F)F)n2n1)CCc1ccccc1-3	-2	-18	.	9
CCc1nnc(NC(=O)CSc2ccc(-c3ccc(-n4cccn4)cc3)nn2)s1	.	.	28	82*
Cc1ccc(C(=O)NC2CCC(C)CC2)o1 (centres undefined)	55*	-4	21	38
O=C(NCCc1ccccc1)c1ccc(NC(=O)c2cccnc2)cc1	15	-19	-2	-7
Cc1nc2cc3ccccc3cc2s1	29	12	-1	14
O=C(Nc1nc2cc3c(cc2s1)OCO3)C1CC1	.	.	0	64
CCc1ccc(C(=O)/C=C/c2cnn(C)c2C)s1	55*	1	23	.
Cc1nc2scc(-c3cccs3)c2c(=O)[nH]1	-5	6	-4	4
Cc1ccccc1Cn1nnc(C(=O)Nc2ccc3c(c2)OCCO3)c1N	68*	12	46*	91*
O=C1Nc2ccccc2/C1=C/c1cccnc1	.	.	-2	-17
O=C(NCc1ccccc1)c1c[nH]c2cc3c(cc2c1=O)OCCO3	51*	-19	24	39
O=C(Nc1ccc2c(c1)[C@H]1C[C@@H](CC(=O)N3CCOCC3)O[C@H](CO)[C@H]1O2)c1ccc2c(c1)OCO2	-1	9	.	.
O=C(Nc1cccc(Cl)c1)c1csc(COCCO)n1	47*	5	25	.
Cc1noc(C)c1S(=O)(=O)Nc1ccc2c(c1)C(=O)N([C@@H](C)CO)C[C@H](C)[C@@H](CN(C)Cc1ccc(C(=O)O)cc1)O2	3	-22	.	.
CCC(C)(C)NC(=O)CN(Cc1cccs1)C(=O)CNS(=O)(=O)c1ccc(C)cc1	-3	83*	-8	0
CCN1C(=S)SC(=O)C1=C1C=C(C)OC(C)=C1	.	3	.	91*
Fc1ccc(NC(=S)Nc2nccs2)cc1	.	.	-2	26
SMILES	esBAF inh	Statin myotox sup	Wnt act	MITF act
CCC(=O)NC[C@H]1N[C@H](CO)[C@@H]1c1ccc(-c2cccc(C#N)c2)cc1	-10	-24	.	.
COCC(=O)Nc1ccc2c(c1)OC[C@@H](C)N(CC1CC1)C[C@@H](C)[C@H](OC)CN(C)C2=O	-9	-1	.	.
C[C@H](CO)N1C[C@H](C)[C@H](CN(C)C(=O)c2cccc(F)c2)Oc2cc(-c3cccnc3)ccc2S1(=O)=O	-5	-2	.	.
C[C@@H]1CN([C@@H](C)CO)C(=O)c2cccc(NS(=O)(=O)c3cccs3)c2O[C@@H]1CN(C)S(=O)(=O)c1ccccc1	-1	?	.	.
COc1ccc(S(=O)(=O)Nc2ccc3c(c2)C(=O)N([C@@H](C)CO)C[C@@H](C)[C@@H](CN(C)S(=O)(=O)c2ccc(F)cc2)OCCCC[C@H](C)O3)cc1	0	151*	.	.
C/C(=N\O)c1ccc(N2C(=O)C3CC=C(Cl)CC3C2=O)cc1 (centres undefined)	73*	-2	59*	?
CC(=O)c1ccc(N/C=C\C(=O)c2ccc(C)cc2)cc1	.	.	66*	93*
COC(=O)C[C@H]1CC[C@H]2[C@@H](COc3ccc(NC(=O)Nc4ccc(Cl)cc4)cc3C(=O)N2C)O1	1	2	.	.
C[C@H]1CN([C@@H](C)CO)C(=O)Cc2cc(NC(=O)Cc3cn(C)c4ccccc34)ccc2O[C@H]1CN(C)Cc1ccc(Cl)c(Cl)c1	3	60	.	.
Cc1cc(NC(=O)COc2ccc3ccccc3c2Br)no1	?	1	40*	68
COc1ccc(/C=C/C(=O)c2cc3c(cc2N)OCO3)cc1	.	.	52*	57
Cc1ccc(-c2nc3cc(N)ccc3o2)c(C)c1	-45	-1	.	-1
Cc1ccc(-c2nnc(-c3cc(C)on3)o2)cc1	-7	-2	49*	49
Cc1ccc(S(=O)(=O)N(C)C[C@@H]2Oc3ccc(NC(=O)C4CC4)cc3CC(=O)N([C@@H](C)CO)C[C@H]2C)cc1	-2	-7	.	.
O=C(NC1CCCc2ccccc21)c1ccc(=O)[nH]c1 (centres undefined)	-8	2	-2	5
O=C(COC(=O)c1cc2ccccc2oc1=O)Nc1ccc(F)cc1F	46*	-1	47*	62
C[C@@H]1CCCCO[C@H](CN(C)S(=O)(=O)c2cccs2)[C@H](C)CN([C@@H](C)CO)C(=O)c2cc(NS(=O)(=O)c3ccccc3)ccc2O1	3	.	.	.
COc1ccc(OC)c(S(=O)(=O)N2CCN(CC(O)CN3CCOCC3)CC2)c1 (centres undefined)	-13	-10	-1	2
O=C(C[C@H]1CC[C@H]2[C@@H](COC[C@H](O)CN2Cc2cccc(C(F)(F)F)c2)O1)NCc1ccc(F)cc1	6	-18	.	.
CC(C)NC(=O)Nc1ccc2c(c1)C(=O)N([C@H](C)CO)C[C@@H](C)[C@H](CN(C)S(=O)(=O)c1cn(C)cn1)O2	3	.	.	.
O=C(COC(=O)c1ccc(O)cc1O)Nc1ccc2ccccc2c1	25	0	3	14
O=C(O)c1ccc(/C=N/N2CCN(c3ccccc3)CC2)cc1	42*	0	6	35
O=C(Nc1ccc(-c2ccc3nncn3n2)cc1)C1CCCC1	14	-10	44*	49
COc1ccc(NC(=O)Nc2ccc3c(c2)CC(=O)N([C@@H](C)CO)C[C@H](C)[C@H](CN(C)Cc2ccccc2)O3)cc1	4	-38	.	.
CCOC(=O)CSc1nnc(CSc2nc3sc4c(c3c(=O)[nH]2)CCC4)n1-c1ccccc1	3	3	.	.
CO[C@H]1CN(C)C(=O)c2ccc(NC(=O)C3CC3)cc2OC[C@H](C)N(C(=O)CN2CCOCC2)C[C@H]1C	3	-23	.	.
O=C(N/N=C/C=C\c1ccccc1)c1cnccn1	.	.	-1	14
